# Assay results: ChEMBL document CHEMBL3988442, “University of Dundee, Small-Polar-MMV Screening Library” (2021)
# Biological target: T1, Methionyl-tRNA synthetase, putative (Leishmania donovani (strain BPK282A1)) (UniProt E9BF75)
# T1 sequence (whole entry): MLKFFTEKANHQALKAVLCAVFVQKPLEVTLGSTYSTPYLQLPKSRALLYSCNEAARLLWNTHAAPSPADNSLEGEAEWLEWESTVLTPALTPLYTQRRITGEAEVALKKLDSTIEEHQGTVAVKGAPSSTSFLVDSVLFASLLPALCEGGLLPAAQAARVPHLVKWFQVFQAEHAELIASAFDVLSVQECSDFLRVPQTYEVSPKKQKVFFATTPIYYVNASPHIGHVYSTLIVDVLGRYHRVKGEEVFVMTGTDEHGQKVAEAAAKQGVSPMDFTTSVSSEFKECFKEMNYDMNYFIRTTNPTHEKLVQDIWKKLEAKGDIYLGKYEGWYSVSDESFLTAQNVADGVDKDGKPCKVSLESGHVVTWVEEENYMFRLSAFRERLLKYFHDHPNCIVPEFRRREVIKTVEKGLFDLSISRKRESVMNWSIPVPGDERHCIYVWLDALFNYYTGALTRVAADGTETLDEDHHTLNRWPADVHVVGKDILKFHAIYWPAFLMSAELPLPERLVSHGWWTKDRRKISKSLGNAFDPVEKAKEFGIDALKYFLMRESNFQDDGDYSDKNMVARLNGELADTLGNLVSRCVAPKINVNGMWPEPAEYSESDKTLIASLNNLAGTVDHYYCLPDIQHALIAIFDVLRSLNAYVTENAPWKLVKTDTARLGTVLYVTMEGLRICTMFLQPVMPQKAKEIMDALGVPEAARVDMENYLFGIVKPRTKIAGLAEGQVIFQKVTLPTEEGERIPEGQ
# Assay: Leishmania donovani Methionine tRNA synthetase (LdMetRS):v7. Dose response assay
# Type: functional
# Set-up: conc 80 nM, time 150 minutes
smiles,measurement,setting,value
CN(CCN)c1nc(Nc2ccc(F)c(F)c2)nc2c1cnn2C,PXC50,"BOTTOM 2.133170856, HILLSLOPE 1.093077372, MAX_EFFECT 77.62557078, TOP 100.0",4.41
same,PXC50,"BOTTOM 3.57857286, HILLSLOPE 1.096477566, MAX_EFFECT 74.90566038, TOP 102.700119",4.36
same,PXC50,"BOTTOM 5.354463627, HILLSLOPE 0.967320352, MAX_EFFECT 79.31688805, TOP 100.0",4.54
OCCNc1nc(Nc2ccc(F)c(F)c2)nc2ccsc12,PXC50,"BOTTOM 1.719198718, HILLSLOPE 0.904710071, MAX_EFFECT 90.94412331, TOP 99.0565164",5.18
same,PXC50,"BOTTOM 2.94588064, HILLSLOPE 1.041078654, MAX_EFFECT 85.02202643, TOP 89.21565971",5.26
same,PXC50,"BOTTOM 5.256543605, HILLSLOPE 0.944714137, MAX_EFFECT 88.2231405, TOP 97.0813666",5.17
Cc1nc(CN(C)CC2CCCN2c2cccnn2)nc2ccccc12 (stereo not drawn),PXC50,"BOTTOM 6.94309251, HILLSLOPE 1.363298468, MAX_EFFECT 83.49834983, TOP 100.0",4.46
same,PXC50,"BOTTOM 8.751319867, HILLSLOPE 2.615595336, MAX_EFFECT 78.85304659, TOP 100.0",4.21
same,PXC50,"BOTTOM -1.910835363, HILLSLOPE 2.399208882, MAX_EFFECT 79.71014493, TOP 90.01694606",4.37
Cn1ncc2c(NCCO)nc(Nc3cccc(S(N)(=O)=O)c3)nc21,PXC50,MAX_EFFECT 2.127659574,< 4
same,PXC50,MAX_EFFECT 6.392694064,< 4
same,PXC50,MAX_EFFECT 11.50943396,< 4
CN(C)c1nc(Nc2ccc(F)c(F)c2)nc2c1cnn2C,PXC50,"BOTTOM 0.0, HILLSLOPE 0.943271721, MAX_EFFECT 54.1567696, TOP 49.71942024",6.12
same,PXC50,"BOTTOM 0.0, HILLSLOPE 1.040792015, MAX_EFFECT 59.65665236, TOP 50.11386445",6.1
same,PXC50,"BOTTOM 0.0, HILLSLOPE 1.064354186, MAX_EFFECT 50.0967118, TOP 49.52260288",6.2
Cn1ncc2c(Nc3ccc(F)c(F)c3)nc(Nc3ccc(F)c(F)c3)nc21,PXC50,MAX_EFFECT 4.405286344,< 4
same,PXC50,MAX_EFFECT 13.01652893,< 4
same,PXC50,MAX_EFFECT 15.66731141,< 4
Cn1ncc2c(NCCO)nc(Nc3cccc(OC(F)(F)F)c3)nc21,PXC50,MAX_EFFECT 13.77672209,< 4
same,PXC50,MAX_EFFECT 18.02575107,< 4
same,PXC50,MAX_EFFECT 24.6628131,< 4
Cn1ncc2c(NCCCO)nc(Nc3ccc(F)c(F)c3)nc21,PXC50,"BOTTOM 3.669470718, HILLSLOPE 1.210805745, MAX_EFFECT 80.79625293, TOP 84.65096449",5.1
same,PXC50,"BOTTOM -1.663315364, HILLSLOPE 0.981462858, MAX_EFFECT 92.22222222, TOP 100.0",4.94
same,PXC50,"BOTTOM -4.044672009, HILLSLOPE 0.90681659, MAX_EFFECT 92.93598234, TOP 107.9137749",4.87
CNS(=O)(=O)CCNc1nc(NCCO)c2cnn(C)c2n1,PXC50,MAX_EFFECT 5.780346821,< 4
same,PXC50,MAX_EFFECT 6.392694064,< 4
same,PXC50,MAX_EFFECT 15.28301887,< 4
COc1ccccc1CN1CCC(c2nn(CCN)c3nccnc23)C1 (stereo not drawn),PXC50,"BOTTOM 6.910506635, HILLSLOPE 2.152998005, MAX_EFFECT 63.75838926, TOP 91.48778108",4.15
same,PXC50,"BOTTOM -1.343168311, HILLSLOPE 1.212343279, MAX_EFFECT 59.72222222, TOP 92.89137202",4.23
same,PXC50,"BOTTOM -1.505582699, HILLSLOPE 1.035538343, MAX_EFFECT 55.28596187, TOP 100.0",4.07
C1CCCN(CC2CCCN(Cc3noc(C4CC4)n3)C2)CC1 (stereo not drawn),PXC50,"BOTTOM 4.352296135, HILLSLOPE 1.766055102, MAX_EFFECT 53.69127517, TOP 86.72954931",4.1
same,PXC50,"BOTTOM 8.24905968, HILLSLOPE 1.172496443, MAX_EFFECT 57.63888889, TOP 100.0",4.05
same,PXC50,MAX_EFFECT 48.70017331,< 4
c1ccc(CN2CCC(CCNc3ncnc4c3CCNCC4)C2)cc1 (stereo not drawn),PXC50,"BOTTOM 0.940952942, HILLSLOPE 0.875315482, MAX_EFFECT 60.13864818, TOP 100.0",4.15
same,PXC50,"BOTTOM 1.061688445, HILLSLOPE 1.57945515, MAX_EFFECT 59.73154362, TOP 100.0",4.12
same,PXC50,"BOTTOM -6.676814726, HILLSLOPE 1.817914846, MAX_EFFECT 63.88888889, TOP 100.0",4.17
Cc1nc(-c2cc(Cl)c3c(c2)CC(CN)O3)c[nH]1 (stereo not drawn),PXC50,MAX_EFFECT 32.65306122,< 4
same,PXC50,MAX_EFFECT 37.68115942,< 4
same,PXC50,MAX_EFFECT 41.5061296,< 4
Cn1ncc2c(NCCN3CCOCC3)nc(Nc3ccc(F)c(F)c3)nc21,PXC50,"BOTTOM 0.0547, HILLSLOPE 0.927770989, MAX_EFFECT 85.76850095, TOP 98.88350894",4.86
same,PXC50,"BOTTOM -0.988495369, HILLSLOPE 1.035285925, MAX_EFFECT 73.01886792, TOP 82.1779252",4.91
same,PXC50,"BOTTOM -7.338677117, HILLSLOPE 0.775594481, MAX_EFFECT 82.64840183, TOP 100.0",4.76
CNS(=O)(=O)c1cccnc1Nc1cccc(C(F)(F)F)c1,PXC50,MAX_EFFECT 3.524229075,< 4
same,PXC50,MAX_EFFECT 5.165289256,< 4
same,PXC50,MAX_EFFECT 6.451612903,< 4
NC1CCOc2c(Cl)cc(Cl)cc21 (stereo not drawn),PXC50,MAX_EFFECT 4.805491991,< 2.7
same,PXC50,MAX_EFFECT 6.273764259,< 3
same,PXC50,MAX_EFFECT 11.76470588,< 2.7
same,PXC50,MAX_EFFECT 23.54211663,< 3
O=C(O)CN1CCC(F)(F)C2(CCN(c3ccccc3)C2)C1 (stereo not drawn),PXC50,"BOTTOM 0.682019073, HILLSLOPE 1.183129542, MAX_EFFECT 69.01408451, TOP 100.0",4.25
same,PXC50,"BOTTOM 1.497780238, HILLSLOPE 1.024260355, MAX_EFFECT 65.37037037, TOP 100.0",4.23
same,PXC50,"BOTTOM -1.515302198, HILLSLOPE 0.859784414, MAX_EFFECT 63.76811594, TOP 100.0",4.28
same,PXC50,"BOTTOM -4.436470638, HILLSLOPE 1.966892025, MAX_EFFECT 57.61821366, TOP 100.0",4.1
same,PXC50,"BOTTOM -10.23367543, HILLSLOPE 2.537985382, MAX_EFFECT 60.54421769, TOP 60.60381795",4.54
Cc1cnn(CC2CCCN2Cc2nc(C)c3ccccc3n2)c1 (stereo not drawn),PXC50,"BOTTOM 4.743177934, HILLSLOPE 1.089829687, MAX_EFFECT 75.04332756, TOP 100.0",4.32
same,PXC50,"BOTTOM 12.95021696, HILLSLOPE 2.00591159, MAX_EFFECT 86.80555556, TOP 100.0",4.37
same,PXC50,"BOTTOM -2.883731045, HILLSLOPE 1.436435191, MAX_EFFECT 78.52348993, TOP 84.80947153",4.63
CN(C)CCNc1nc(Nc2ccc(F)c(F)c2)nc2c1cnn2C,PXC50,"BOTTOM 0.475518208, HILLSLOPE 0.90804468, MAX_EFFECT 68.49315068, TOP 100.0593914",4.37
same,PXC50,"BOTTOM 1.11826122, HILLSLOPE 1.149142478, MAX_EFFECT 65.47169811, TOP 85.8972695",4.44
same,PXC50,"BOTTOM 3.189178936, HILLSLOPE 1.201155954, MAX_EFFECT 69.44971537, TOP 84.11641449",4.53
O=S(=O)(NCCSc1nccn1C1CC1)c1ccccc1,PXC50,MAX_EFFECT 2.721088435,< 4
same,PXC50,MAX_EFFECT 2.898550725,< 4
same,PXC50,MAX_EFFECT 8.23117338,< 4
